# Test results as given in PubChem BioAssay.
# Active and inactive are the calls of the source. No stated cut-off is given here; in the data, active means inhibition above about 30%; inactive means the rest.
# Assay: growth suppression of yeast trafficking mutant, preliminary HTS, modulators of trafficking downstream of Golgi apparatus project, 1536-format plate, OD 615 nm (AID 637)
# Details: yeast transport mutant growth, absorbance 615 nm, 18 h; active compounds read high
row,Structure (SMILES),inhibition
1,COC(=O)c1cc(-c2c(C)nn(-c3ccccc3)c2C)n[nH]1,-4.76% (inactive)
2,CCN(CC)CCNC(=O)C1CCN(S(=O)(=O)N2CCCCC2)CC1,0.32% (inactive)
3,COc1ccc(-c2noc(CCC(=O)Nc3nc4ccccc4s3)n2)cc1,7.46% (inactive)
4,Nc1nc(SCCOc2ccccc2)n[nH]1,-5.24% (inactive)
5,COc1cc(OC)cc(-c2nc(N)n[nH]2)c1,2.06% (inactive)
6,O=c1ccn(Cc2ccccc2Cl)cc1,-3.33% (inactive)
7,O=C(NC12CC3CC(CC(C3)C1)C2)N1CCN(C(=O)C2CCCO2)CC1 (stereo not given),5.24% (inactive)
8,O=C(C1CC2CCC1C2)N1CCN(Cc2ccc3c(c2)OCO3)CC1 (stereo not given),3.33% (inactive)
9,O=C(O)c1cccn2c(=O)c3ccccc3nc12,-2.22% (inactive)
10,COc1cc2c(cc1NCc1ccccn1)oc1ccccc12,5.08% (inactive)
11,CCCCCCn1c(CN2CCN(Cc3ccccc3)CC2)nc2c1c(=O)n(C)c(=O)n2C,4.55% (inactive)
12,Cc1cccc2cc(C(c3nnnn3C(C)(C)C)N3CCN(C(=O)c4ccco4)CC3)c(=O)[nH]c12 (stereo not given),0% (inactive)
13,Cc1ccc(Cn2ccc(NC(=O)c3noc4c3CCCC4)n2)cc1,2.86% (inactive)
14,CCOC(=O)CC(=O)c1cc(OC)c(OC)c(OC)c1,-3.49% (inactive)
15,CCOc1ccc(C2/C(=C(/O)c3ccccc3)C(=O)C(=O)N2CCCN(C)C)cc1OC (stereo not given),6.19% (inactive)
16,Cn1c(=O)c(=O)n(C)c2cc(S(=O)(=O)N3CCN(c4cccc(C(F)(F)F)c4)CC3)ccc21,3.02% (inactive)
17,CN(c1ccccc1C(=O)N1CCN(c2cccc(Cl)c2)CC1)S(C)(=O)=O,1.43% (inactive)
18,CCCn1nc(CC(=O)O)c2ccccc2c1=O,-3.02% (inactive)
19,COc1cccc(Nc2nc(=O)[nH]nc2C)c1,8.57% (inactive)
20,CCN(CC)CCN1C(=O)C(O)=C(C(=O)c2cccs2)C1c1ccc(C)o1 (stereo not given),-1.11% (inactive)

row,Structure (SMILES),inhibition
1,Cc1ccc(CCSCC(=O)O)cn1,0.16% (inactive)
2,Cn1c(=O)c2c(nc(-n3ccnc3)n2C)n(C)c1=O,1.59% (inactive)
3,COc1ccc(C2C(C#N)=C(N)Oc3cc4c(cc32)OCO4)cc1 (stereo not given),-1.11% (inactive)
4,CCCc1cc(=O)[nH]c(/N=C(\N)Nc2ccccc2)n1,3.49% (inactive)
5,CCCCCn1c(CN(C)Cc2ccccc2)nc2c1c(=O)n(C)c(=O)n2C,4.76% (inactive)
6,Cc1cccc(OCC(=O)Nc2ccccc2N2CCN(C(=O)C(C)C)CC2)c1C,4.13% (inactive)
7,CCNc1oc(COc2cccc(C)c2)nc1C#N,-10.3% (inactive)
8,C=C(C)COc1ccc(-c2n[nH]c(C)c2-c2ccccc2)c(O)c1,9% (inactive)
9,C=CCn1c(SCc2cc(=O)n3ccsc3n2)nnc1C1CCCCC1,-0.16% (inactive)
10,Cc1nnc(NC2CCCCC2)[nH]c1=O,3.02% (inactive)
11,CCc1cc(-c2[nH]ncc2-c2ccc3c(c2)OCO3)c(O)cc1O,27.1% (inactive)
12,CCn1nnc(NC(=O)c2ccccc2Br)n1,2.86% (inactive)
13,O=S(=O)(c1ccc2c(c1)OCCO2)N(Cc1ccc(F)cc1)Cc1nnc(-c2cccs2)o1,0.79% (inactive)
14,Nc1nnc(Cc2ccc(Cl)cc2)s1,3.49% (inactive)
15,Cc1onc(-c2ccccc2)c1C(=O)N1CCCSC1=Nc1ccccc1,0.63% (inactive)
16,O=C(Nc1ccccc1)N(Cc1cccnc1)Cc1ccco1,1.75% (inactive)
17,COc1ccccc1N1CCN(C(=O)C2CC=CCC2C(=O)O)CC1 (stereo not given),2.54% (inactive)
18,CN=C(C)C1=C(O)C(C(=O)OC)C(C)(C)CC1=O (stereo not given),2.7% (inactive)
19,O=C(CN1C(=O)CC(c2ccccc2)=Nc2ccccc21)NCc1ccco1,13.5% (inactive)
20,O=C(CP(=O)(c1ccccc1)c1ccccc1)N1CCCCC1,6.83% (inactive)
